Results filed as inconclusive are left out. Activity calls are given as the source filed them. Unless noted, calls come from the whole dose curve; as a rule, active = well fitted curve in the direction sought with a large enough effect in the repeat runs; inconclusive = weak or mixed curves; inactive = no such curve, though single readings can be large; an effect the other way counts as inactive or inconclusive.
What was measured:
[1] = qHTS assay to identify small molecule agonists of the RXR signaling pathway - cell viability counter screen (AID 1159529); note: nearly all actives have a fitted effect of over 50% in size; note: potency is the fitted concentration of half-maximal effect
Outline: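 Steps: seed RXR-alpha-UAS-bla HEK 293T cells in assay medium containing 2% charcoal-stripped FBS; incubate 5 hr; add compounds in DMSO; incubate 16 hr at 37 C; after the bla read, add CellTiter-Glo and read luminescence at 30 min.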

[2] = qHTS assay to identify small molecule antagonists of the retinoid acid receptor (RAR) signaling pathway - cell viability counter screen (AID 1159551); note: nearly all actives have a fitted effect of over 35% in size
Outline: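 Retinol-stimulated (1 uM final) C3RL4 cells, compound 6 h, 37 C; readout CellTiter-Glo luminescence (ATP) after 30 min RT incubation.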

[3] = qHTS assay to identify small molecule antagonists of the retinoic acid receptor (RAR) signaling pathway (AID 1159552; note: nearly all actives have a fitted effect of over 50% in size)
Outline: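 Retinol at 1 uM final stimulated RARE-luciferase expression in C3RL4 cells exposed to test compounds for 6 hr at 37 C. Reduced luminescence, read 30 min after detection reagent, indicated pathway antagonism.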

[4] = qHTS assay to identify small molecule agonists of the retinoic acid receptor (RAR) signaling pathway (AID 1159553)
Outline: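 Reporter readout comes from luciferase under RARE control in C3RL4 cells; compound exposure lasts 6 hr at 37 C in 5% CO2, and luminescence is recorded following a 30 min room-temperature incubation with reagent.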

[5] = biological target: Luciferin 4-monooxygenase (Photinus pyralis) (UniProt P08659); test: qHTS assay to identify small molecule inhibitors of firefly luciferase (AID 1224835); note: nearly all actives have a fitted effect of over 25% in size; note: potency is the fitted concentration of half-maximal effect
Outline: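 Biochemical qHTS: compounds run as interplate titrations against purified firefly enzyme, with D-luciferin and ATP each at its KM concentration. Light output recorded by CCD imaging.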

[6] = qHTS assay to identify small molecule agonists of the constitutive androstane receptor (CAR) signaling pathway - cell viability counter screen (AID 1224836); note: series mostly up to about 92 µM; nearly all actives have a fitted effect of over 45% in size
Outline: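 Cells were seeded and incubated 4 hrs. Compounds were added across 15 concentrations together with PK11195 at 0.75 uM final. Plates were incubated 23 hrs at 37 C. CellTiter-Fluor was added and fluorescence measured.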

[7] = qHTS assay to identify small molecule antagonists of the constitutive androstane receptor (CAR) signaling pathway - cell viability counter screen (AID 1224837); note: series mostly up to about 92 µM; nearly all actives have a fitted effect of over 45% in size
Outline: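 Counter screen run in HepG2-CYP2B6-hCAR cells: 4 hr settle, compound titration (15 concentrations) with 50 nM CITCO, 23 hr at 37 C/5% CO2, CellTiter-Fluor fluorescence.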

[8] = biological target: Nuclear receptor subfamily 1 group I member 3 (Homo sapiens) (UniProt Q14994); test: qHTS assay to identify small molecule antagonists of the constitutive androstane receptor (CAR) signaling pathway (AID 1224838);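 note: HepG2 cells stably expressing hCAR with CYP2B6 luciferase reporter stimulated by CITCO; nearly all actives have a fitted effect of over 40% in size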
Outline: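 Cell line: HepG2 double-stable for hCAR and CYP2B6-2.2kb reporter. Agonist: CITCO, 50 nM final. Compounds: 15 concentrations, 24 h, 37 C. Detection: ONE-Glo luminescence.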

[9] = biological target: Nuclear receptor subfamily 1 group I member 3 (Homo sapiens) (UniProt Q14994); test: qHTS assay to identify small molecule agonists of the constitutive androstane receptor (CAR) signaling pathway (AID 1224839);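 note: HepG2 cells stably carrying human CAR and a CYP2B6 luciferase reporter; series mostly up to about 92 µM; nearly all actives have a fitted effect of over 15% in size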
Outline: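 Cells were plated and incubated 4 hrs, then dosed with compounds at 15 concentrations. PK11195 was added to 0.75 uM final. After 24 hrs at 37 C, luciferase luminescence was measured.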

[10] = biological target: Thyrotropin receptor (Homo sapiens) (UniProt P16473); test: qHTS assay to identify small molecule agonists of the thyroid stimulating hormone receptor (TSHR) signaling pathway (AID 1224843; calls by dose curve; note: nearly all actives have a fitted effect of over 45% in size)
Outline: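 TSHR-HEK293 cells in agonist mode, 30 min room-temperature step, then cAMP measured by competitive HTRF (cAMP-d2 with anti-cAMP cryptate) after 1 h at room temperature. Tested at 15 concentrations in triplicate.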

[11] = qHTS assay to identify small molecule antagonists of the estrogen related receptor signaling pathway with the pleiotropic PPARgamma coactivator (PGC) from Tox21 10K library - cell viability counter screen (AID 1224840; active = well fitted cell-killing curve with a large enough effect in the repeat runs, not every such curve was filed as active; note: nearly all actives have a fitted effect of over 40% in size)
Outline: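 Following seeding of 2,000 PGC/ERR cells/well and 6 hours' incubation, test compounds were delivered in DMSO. The plates then sat 17.5 hours at 37 C before a fluorogenic live-cell protease reagent (CellTiter-Fluor) was read after 30 min.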

[12] = qHTS assay to identify small molecule antagonists of the estrogen related receptor (ERR) signaling pathway from Tox21 library - cell viability counter screen (AID 1224834); note: nearly all actives have a fitted effect of over 30% in size
Outline: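 After 17.5 h of compound exposure at 37 C, ERR cells are incubated with CellTiter-Fluor for 30 min and fluorescence intensity serves as the viability measure.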

[13] = qHTS assay to identify small molecule antagonists of the estrogen related receptor signaling pathway with the pleiotropic PPARgamma coactivator (PGC) from Tox21 10K library (AID 1224841; call rule not given here; note: series mostly up to about 92 µM; actives are mostly falling curves and most rising ones were filed inactive; nearly all actives have a fitted effect of over 50% in size)
Outline: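 qHTS antagonist format: PGC/ERR cells, 2k/well, compound in DMSO by pin transfer after 6 h attachment, 18 h treatment at 37 C, One-Glo luminescence read at 30 min.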

[14] = qHTS assay to identify small molecule agonists of the estrogen related receptor signaling pathway with the pleiotropic PPARgamma coactivator (PGC) from Tox21 10K library (AID 1224842); note: nearly all actives have a fitted effect of over 15% in size
Outline: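 PGC/ERR reporter cell line, 2,000 cells per well, incubated 6 h at 37 C before 23 nL compound in DMSO was added. After 18 h at 37 C, One-Glo luminescence read following 30 min at room temperature.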

[15] = qHTS assay to identify small molecule antagonists of the estrogen related receptor (ERR) signaling pathway (AID 1224819;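 note: luminescence from an ERR-driven luciferase reporter measured with One-Glo reagent; series mostly up to about 46 µM; nearly all actives have a fitted effect of over 50% in size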)
Outline: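 Luminescence readout (One-Glo, 30 min, RT) of ERR cell line after 18 h compound exposure at 37 C; cells seeded 2,000/well, pre-incubated 6 h, compounds pinned from DMSO stocks.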

[16] = qHTS assay to identify small molecule agonists of the estrogen related receptor (ERR) signaling pathway (AID 1224820)
Outline: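 Cells: ERR line from NTP, 2,000/well. Pre-incubation 6 h, 37 C/5% CO2. Compound (DMSO) pin transfer, 18 h 37 C. One-Glo, 30 min RT, luminescence.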

[17] = system: estrogen-related receptor alpha (ERRalpha) with PGC-1alpha coactivator, human; test: qHTS assay to identify small molecule antagonists of the estrogen related receptor signaling pathway with the pleiotropic PPARgamma coactivator (PGC) (AID 1224821; calls by dose curve)
Outline: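 Luminescent read-out (One-Glo, 30 min at room temperature) following 18 h treatment of PGC/ERR cells at 37 C with compounds delivered in DMSO. Cells had settled 6 h at 37 C/5% CO2 before dosing.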

[18] = qHTS assay to identify small molecule antagonists of the estrogen related receptor signaling pathway with the pleiotropic PPARgamma coactivator (PGC) cell viability counter screen (AID 1224822; note: series mostly up to about 46 µM)
Outline: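 PGC/ERR cells were plated at 2,000 per well and allowed 6 h to settle before compound addition. Following 17.5 h at 37 C, CellTiter-Fluor reagent was added and fluorescence was read 30 min later.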

[19] = qHTS assay to identify small molecule agonists of the estrogen related receptor signaling pathway with the pleiotropic PPARgamma coactivator (PGC) (AID 1224823)
Outline: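 Steps: plate PGC/ERR cells at 2,000 cells/well; incubate 6 h, 37 C/5% CO2; pin-transfer compounds (DMSO); incubate 18 h, 37 C; add One-Glo; 30 min RT; read luminescence.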

Measured: Potency

Sequence of Thyrotropin receptor (Homo sapiens) (P16473 whole entry, looked up): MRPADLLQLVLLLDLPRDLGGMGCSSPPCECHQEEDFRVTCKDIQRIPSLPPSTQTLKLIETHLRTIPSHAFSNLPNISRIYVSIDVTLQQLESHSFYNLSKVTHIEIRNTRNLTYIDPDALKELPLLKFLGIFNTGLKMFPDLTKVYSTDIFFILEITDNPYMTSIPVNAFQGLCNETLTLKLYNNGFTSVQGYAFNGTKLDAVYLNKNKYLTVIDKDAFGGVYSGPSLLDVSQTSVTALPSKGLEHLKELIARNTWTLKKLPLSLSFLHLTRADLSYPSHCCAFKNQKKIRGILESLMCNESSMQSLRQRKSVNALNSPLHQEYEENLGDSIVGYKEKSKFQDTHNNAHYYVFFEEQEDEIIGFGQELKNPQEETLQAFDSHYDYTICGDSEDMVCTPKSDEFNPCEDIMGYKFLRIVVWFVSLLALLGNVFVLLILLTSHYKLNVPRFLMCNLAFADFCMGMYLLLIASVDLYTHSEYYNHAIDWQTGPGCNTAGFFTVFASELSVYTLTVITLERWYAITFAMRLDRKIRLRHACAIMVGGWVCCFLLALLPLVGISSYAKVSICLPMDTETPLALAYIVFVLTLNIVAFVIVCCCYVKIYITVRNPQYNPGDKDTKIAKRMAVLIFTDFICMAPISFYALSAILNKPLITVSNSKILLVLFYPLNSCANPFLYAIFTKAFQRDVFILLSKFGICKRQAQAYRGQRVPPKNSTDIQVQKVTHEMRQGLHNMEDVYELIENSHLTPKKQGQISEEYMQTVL
Sequence of Nuclear receptor subfamily 1 group I member 3 (Homo sapiens) (Q14994 whole entry, looked up): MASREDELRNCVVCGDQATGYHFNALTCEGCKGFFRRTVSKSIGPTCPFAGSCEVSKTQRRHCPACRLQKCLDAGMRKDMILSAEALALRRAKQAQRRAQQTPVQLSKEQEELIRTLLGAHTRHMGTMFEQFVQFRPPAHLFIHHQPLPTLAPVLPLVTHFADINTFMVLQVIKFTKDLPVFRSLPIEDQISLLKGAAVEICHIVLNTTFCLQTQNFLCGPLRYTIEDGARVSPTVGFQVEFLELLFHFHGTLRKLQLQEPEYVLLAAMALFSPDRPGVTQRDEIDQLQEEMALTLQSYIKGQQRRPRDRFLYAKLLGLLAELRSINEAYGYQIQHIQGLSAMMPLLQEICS
Sequence of Luciferin 4-monooxygenase (Photinus pyralis) (P08659 whole entry, looked up): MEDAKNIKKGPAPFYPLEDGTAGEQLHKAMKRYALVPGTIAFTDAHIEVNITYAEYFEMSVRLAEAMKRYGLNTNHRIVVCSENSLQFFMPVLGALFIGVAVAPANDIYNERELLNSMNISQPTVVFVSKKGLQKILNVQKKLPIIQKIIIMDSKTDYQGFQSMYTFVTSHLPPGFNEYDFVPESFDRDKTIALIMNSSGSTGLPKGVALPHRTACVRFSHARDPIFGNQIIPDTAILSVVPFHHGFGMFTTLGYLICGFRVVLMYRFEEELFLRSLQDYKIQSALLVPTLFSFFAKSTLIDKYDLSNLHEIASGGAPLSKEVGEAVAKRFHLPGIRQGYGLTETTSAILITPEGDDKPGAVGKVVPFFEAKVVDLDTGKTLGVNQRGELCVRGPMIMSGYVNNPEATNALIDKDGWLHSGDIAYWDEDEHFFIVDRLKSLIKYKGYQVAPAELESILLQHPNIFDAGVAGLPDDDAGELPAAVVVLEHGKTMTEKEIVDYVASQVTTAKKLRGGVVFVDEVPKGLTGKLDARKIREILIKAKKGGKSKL

CCCCCCCCCCCCC(=O)O
active: [1] 24.6 µM | [5] 63.5 µM
inactive: [2] | [3] | [4] | [6] | [7] | [8] | [9] | [10]

CCCCC(CC)(CO)CO
not listed: [12] | [13] | [14] | [15] | [16] | [17] | [18] | [19]
inactive: all other assays above

OCC1CC2CC1C1CCC(CO)C21 (stereo not drawn)
not listed: [7] | [8] | [15] | [16] | [17] | [18] | [19]
inactive: all other assays above

CC(=O)c1ccc2c(c1)[C@H](NC(=O)c1ccc(F)cc1)[C@@H](O)C(C)(C)O2
inactive: [1] | [2] | [3] | [4] | [5] | [6] | [8] | [9] | [11] | [10]

CCCCCC(CO)CCC (stereo not drawn)
inactive: [1] | [2] | [3] | [4] | [5] | [6] | [7] | [13] | [10]

OC(CCN1CCCCC1)(c1ccccc1)C1CCCCC1 (stereo not drawn)
inactive: [15] | [16] | [17] | [18] | [19]

CN1CCC(=C2c3ccccc3C=Cc3ccccc32)CC1
inactive: [15] | [16] | [17] | [19]

CC(C)NCC(O)COc1ccc(CC(N)=O)cc1 (stereo not drawn)
inactive: [18]

CCCOc1ccc2nc(NC(=O)OC)[nH]c2c1
inactive: [1] | [3] | [4] | [5] | [6] | [7] | [9] | [11] | [10]

O=c1[nH]cnc2ccccc12
inactive: [1] | [3] | [4] | [12] | [5] | [6] | [7] | [11] | [10]

O=S(=O)(O)c1ccc(O)c2ncccc12
inactive: [1] | [2] | [5] | [6] | [7] | [8] | [11] | [10]

Oc1ccc(O)c2c(O)cccc12
inactive: [1] | [3] | [4] | [5] | [6] | [7] | [9] | [11] | [13] | [10]

CCCCCOC(=O)COc1cc(N2C(=O)C3=C(CCCC3)C2=O)c(F)cc1Cl
inactive: [1] | [3] | [4] | [12] | [5] | [6] | [7] | [11] | [10]

N[C@H]1C(O)O[C@H](CO)[C@H](O)[C@@H]1O (stereo partly drawn)
not listed: [2] | [11] | [14] | [15] | [16] | [17] | [18] | [19]
inactive: all other assays above

Reference: PubChem BioAssay (Tox21)
